High-throughput results: PubChem BioAssay, National Center for Advancing Translational Sciences (NCATS)
Marburg entry inh – qHTS for inhibitors of binding or entry into cells for Marburg Virus; 1.8% of 300,000 active; Marburg virus pseudotyped entry inhibition, cell reporter; Potency, µM (doses to about 37.8 µM), without a hit: at the top dose activity change, negative = inhibition, hits mostly inhibitors; calls by dose curve; tested in HEK293 cells; further: potency means the concentration at half of the fitted maximal effect
Lassa entry inh – qHTS for Inhibitors of binding or entry into cells for Lassa Virus | Lassa virus pseudotype entry inhibition, cell reporter | Potency, µM (doses to about 37.9 µM), without a hit: at the top dose activity change, negative = inhibition, usual class: inhibitors | 1.2% of 300,000 active | AID 540256, 2011; calls by dose curve; tested in HEK293 cells; further: potency means the concentration at half of the fitted maximal effect; nearly all actives have a fitted effect of over 50% in size
VACV mCherry inh – qHTS for Stage-Specific Inhibitors of Vaccinia Orthopoxvirus: mCherry Reporter Primary qHTS. Potency, µM (titrated, usually from 36.5 µM), for the others: top-dose activity change, negative = inhibition, most hits filed as inhibitors. Vaccinia virus mCherry reporter infection, fluorescence. AID 720579, 2013. 0.63% of 310,000 active; calls by dose curve; tested in A549 cells; further: potency means the concentration at half of the fitted maximal effect; nearly all actives have a fitted effect of over 35% in size
FMDV inh – High Throughput Screening for Foot and Mouth Disease Virus Antivirals | FMDV antiviral cell-based qHTS | Potency, µM (top dose mostly 57.9 µM), for inactives: top-dose activity change, negative = inhibition, usual class: inhibitors | 1.2% of 410,000 active; calls by dose curve; tested in HEK293T cells; further: read-out not given here; potency means the concentration at half of the fitted maximal effect; nearly all actives have a fitted effect of over 45% in size
VACV Venus inh – qHTS for Stage-Specific Inhibitors of Vaccinia Orthopoxvirus: Venus Reporter Primary qHTS | Potency, µM (titrated, usually from 36.5 µM), without a hit: at the highest dose activity change, negative = inhibition, actives largely listed as inhibitors | 0.46% of 330,000 active | AID 720580, 2013 | Vaccinia virus Venus reporter expression, fluorescence; calls by dose curve; tested in A549 cells; further: potency means the concentration at half of the fitted maximal effect; nearly all actives have a fitted effect of over 30% in size
HCMV inh – qHTS Assay for inhibitors of the human cytomegalovirus (HCMV). HFF cells, HCMV-luciferase reporter, 72 h; stronger effect = lower value. activity change, negative = inhibition, % at 57.5 µM. 4.5% of 410,000 active; in the data active means activity change below about -60%; inconclusive means no clear call, values can overlap the other calls; inactive means above about -39%
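Human foreskin fibroblasts infected with luciferase-reporter HCMV at MOI 1 PFU/cell, compounds at two doses. Luciferase measured 72 h post infection; normalized to buffer-only basal and Salinomycin (10uM) controls.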
* = called active by the depositor; [ ] = another dose, or the depositor's remark. Compounds with a hit are over-represented: about 6.5% of the library has one in this group of screens. On the % scale 0 is the no-effect control and ±100 the full control effect.

How did COC(=O)C1=C(C)N(Cc2ccc(C(F)(F)F)cc2)C(=NCc2ccccc2)NC1c1cccc(C(F)(F)F)c1 (stereo unspecified) do in these assays?
HCMV inh: -101*

What do the screens show for `CC(NC(=O)COC(=O)c1cccc(S(=O)(=O)N2CCCC2)c1)c1ccccc1` (stereo unspecified)?
Marburg entry inh: 15%; Lassa entry inh: 14%; VACV mCherry inh: -10%; FMDV inh: -12%; VACV Venus inh: -14%; HCMV inh: -39

What do the screens show for `Cc1ccc(NC(=O)c2cc(-c3cc(Cl)ccc3C)n[nH]2)cc1NS(C)(=O)=O`?
VACV mCherry inh: -2%; FMDV inh: 25µM*; VACV Venus inh: -21%; HCMV inh: -83*

Results for CC1(C)C(O)CC(O)[C@]2(C)C1CC(O)[C@]1(C)C2CC[C@@]2(C)C(c3ccoc3)OC(=O)C3O[C@]312 (stereo partly specified) ?
VACV mCherry inh: -22%; FMDV inh: -19%; VACV Venus inh: -17%

What do the screens show for `CCN(CC(=O)Nc1ccc(NC(C)=O)cc1)C(=O)c1oc2c(ccc3ccccc32)c1C`?
Marburg entry inh: 11%[46.1 µM]; Lassa entry inh: -15%; VACV mCherry inh: -9%; FMDV inh: -19%; VACV Venus inh: -10%; HCMV inh: -74*

What do the screens show for `Cc1ccc(NC(=O)c2ccc3c(c2)OCCO3)cc1`?
Marburg entry inh: 13µM*; Lassa entry inh: 4.5µM*; FMDV inh: 0%; VACV Venus inh: -20%; HCMV inh: 17

How did C=CCCN1C(=O)NC(c2ccccc2)C(C(C)=O)=C1C (stereo unspecified) do in these assays?
Marburg entry inh: 29%[14.2 µM]

How did CSc1ccccc1NC(=O)CN1CCN(c2ccccn2)CC1 do in these assays?
FMDV inh: -8%; HCMV inh: -63*

What do the screens show for `CCCNCC(O)Cn1c2ccccc2n2c(=O)cc(C)c(C#N)c12` (stereo unspecified)?
Marburg entry inh: inconclusive; Lassa entry inh: 16%; VACV mCherry inh: 1%; FMDV inh: 0%; VACV Venus inh: -6%; HCMV inh: -61*

How did CN(C)C(CNC(=S)Nc1ccc(F)cc1)c1cccnc1 (stereo unspecified) do in these assays?
Marburg entry inh: 8%[46.1 µM]; Lassa entry inh: 17%; VACV mCherry inh: inactive; FMDV inh: -12%; VACV Venus inh: -6%; HCMV inh: -13

How did CN(C)CCNc1nccc(N2CCN(C)CC2)n1 do in these assays?
VACV mCherry inh: -5%; VACV Venus inh: -14%

How did O=C(Nc1cccc(F)c1)C1CCN(c2nc3ccccc3[nH]2)CC1 do in these assays?
Lassa entry inh: 8%[46.1 µM]; VACV mCherry inh: inactive; FMDV inh: -11%; VACV Venus inh: -2%; HCMV inh: active

How did CCOc1ccc(CCN2C(=S)N([C@@H](Cc3ccc(O)cc3)CN3CCC[C@@H]3CN3C(=S)NC[C@@H]3CC(C)C)C[C@@H]2Cc2ccc(O)cc2)cc1 do in these assays?
VACV mCherry inh: inconclusive; FMDV inh: -4%; VACV Venus inh: inconclusive; HCMV inh: -63*

Results for COc1ccc(/C=N/NC(=O)c2cccc(OC(F)(F)C(F)F)c2)c(OC)c1OC ?
Marburg entry inh: 23%; Lassa entry inh: 10µM*; VACV mCherry inh: -6%; FMDV inh: -21%; VACV Venus inh: -7%; HCMV inh: 23

What do the screens show for `CC(C)CCNC(=O)c1cccc(Nc2nc3ccccc3n3nnnc23)c1`?
Marburg entry inh: -9%[46.1 µM]; Lassa entry inh: -7%[46.1 µM]; VACV mCherry inh: inconclusive; FMDV inh: -22%; VACV Venus inh: inconclusive; HCMV inh: -81*

How did O=C(C[n+]1cccc(Br)c1)c1ccc(F)cc1 do in these assays?
VACV mCherry inh: -10%; VACV Venus inh: -5%

Results for O=C(Nc1ccc(-c2cn3ccccc3n2)cc1)c1cccs1 ?
Marburg entry inh: 15µM*; Lassa entry inh: inconclusive; VACV mCherry inh: -14%; FMDV inh: -17%; VACV Venus inh: -6%; HCMV inh: -8
